Reference: PubChem BioAssay (NCATS)
Records with an inconclusive call do not appear. Unmarked numbers belong to inactive results. The call rests on the fitted dose curve; in most records, active means well fitted curve in either direction with a large enough effect (not every such curve was filed as active); inconclusive means small, poorly fitted or top-dose-only effect, or another doubt; inactive means flat fitted curve, though single readings scatter.

Each compound was assayed against Mitogen-activated protein kinase 10 (Mus musculus) (UniProt Q61831) (assay: JNK3 AlphaScreen Assay (AID 530;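 further: kinase came from lysate of stimulated human HepG2 cells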)). Conditions: JNK3 lysate, c-Jun phosphorylation; series mostly up to 57.1 µM; activity change, negative = inhibition: at the top concentration.
From the text: NIH Chemical Genomics Center [NCGC]
NIH Molecular Libraries Screening Centers Network [MLSCN]
The c-jun N-terminal kinase (JNK) family are serine/threonine protein kinases that phosphorylate c-jun, a component of the transcription factor […] (AP-1). JNK kinases are members of the mitogen-activated protein kinase family including the extracellular regulated kinases and p38 kinases. Three JNK genes (JNK 1, 2, and 3) have been identified in humans so far. JNK1 and JNK2 have a broad distribution and JNK3 is primarily found in neuronal tissues and cardiac myocytes.
JNK3 has been under consideration as a target for the treatment of neurodegenerative disorders. […] JNK pathway is also involved in pathological process in a mouse model of Parkinson's disease (Xia et al., 2001).
Given these potential tissue distributions and links to neuroprotection, JNK3 inhibitors should provide useful investigational tools to study the role of this kinase in several diseases including, arthritis, stroke, myocardial infarction, ischemic injury and Parkinson's disease.
A homogeneous AlphaScreen is developed to measure the activity of JNK3. AlphaScreen is a two bead-based proximity-dependent chemical energy transfer luminescent assay platform. The phosphorylation of a biotinylated c-jun substrate by JNK3 can be detected with an antibody raised against phosphorylated c-jun. This process brings streptavidin donor beads and Protein-A acceptor beads to within a proximity range of <200 nm, and subsequently lead a chemical luminescent reaction upon exciting donor beads with 680 nm laser excitation light. Inhibition of JNK3 activity by small molecules and subsequent decrease in the antibody binding to biotinylated c-jun could attenuate or abolish this chemical luminescent reaction.
Yang DD, Kuan CY, Whitmarsh AJ, Rincon M, Zheng TS, Davis RJ, Rakic P and Flavell RA (1997) Absence of excitotoxicity-induced apoptosis in the hippocampus of mice lacking the Jnk3 gene. Nature 389:865-870. [PMID: 9349820]
Herdegen T, Claret FX, Kallunki T, Martin-Villalba A, Winter C, Hunter T, and Karin M (1998) Lasting N-terminal phosphorylation of c-Jun and activation of c-Jun N-terminal kinases after neuronal injury. J.Neurosci. 18:5124-5135. [PMID: 9651196]
Xia XG, Harding T, Weller M, Bieneman A, Uney JB and Schulz JB (2001) Gene transfer of the JNK interacting protein-1 protects dopaminergic neurons in the MPTP model of Parkinson's disease. Proc.Natl.Acad.Sci.U.S.A. 98:10433-10438.
NCGC Assay Protocol Summary:
GST-cJun (1-79) (Stratagene, La Jolla CA, #205145) was biotnylated by PerkinElmer (PerkinElmer-BioSignalInc. Montreal, Canada) and was detectable by the streptavidin Donor beads. Anti-(phospho)cJun (Ser73) antibody was from UpState (Charlottesvilles, VA, #06-659). JNK3-containing lysates were generated from HepG2 cells and pre-activated by interleukin1-beta and tumor necrosis factor alpha. All reagents were stored at -20 C before using. Phosphorylated biotinylated-GST-cJun was recognized by Anti-(phospho)cJun (Ser73) antibody and this process brings acceptor and donor beads together. Therefore JNK3 phosphorylation of cJun can be measured by Alpha reading by EnVision (PerkinElmer, Boston, MA).
The composition of kinase buffer was (in mM) 20 tris- HCl (pH 7.6) 10 MgCl2, 1 DTT, and 0.1 Na3VO4 and 0.01% Tween-20. Beads were diluted in detection buffer containing (in mM) 20 tris-HCl (pH 7.7), 20 NaCl and 80 EDTA and 0.3% BSA. The assay was performed at room temperature. All compounds were screened as titrations from 0.6 nM to 46 uM final concentration. The assay was performed in 1536-well format (white solid bottom and untreated) as follows:
Sequence,Parameter,Value,Description
1,Reagent,3 uL,Biotin-GST-cJun, Anti-(phospho)cJun and pre-activated JNK3-containing lysates
2,Compound,23 nL,Final concentration was 0.6nM to 46uM
3,Time,15 minutes,Room Temperature
4,Reagent,1 uL,ATP final concentration 10uM
6,Reagent,0.5 uL,2ng/well bead mixture
[…]
On the % scale 0 is the no-effect control and ±100 the full control effect.

Structure (SMILES)	activity change, negative = inhibition [%]
FC(F)(F)c1cccc(Cl)c1	8.29
C=Cc1ccccc1C=C	11.3
CCCCC/C=C/C=C/C=O	-5.94
CC(=O)c1ccccn1	10.2
BrC/C=C/CBr	-8.28
C1CCOC1	7.32
Nc1ccccc1S(=O)(=O)O	-8.91
c1ccsc1	3.57
CN(C)CCCCl	14.9
Nc1nc(-c2ccccc2)cs1	-12.5
O=[N+]([O-])c1ccc(CCO)cc1	-10.6
CC(C)N=C=NC(C)C	12.6
NC(=O)c1ccccc1[N+](=O)[O-]	19.6
CC(C)c1ccccc1	-5.02
Nc1ccccc1[N+](=O)[O-]	-3.42
CCC1CO1 (stereo not given)	17.6
Cc1cccc2sc(N)nc12	-7.76
CCc1ccccc1	-1.37
Nc1cc(Cl)c(N)c(Cl)c1	0.294
O=C(O)c1ccc(Cl)c(Cl)c1	-3.01

Structure (SMILES)	activity change, negative = inhibition [%]
N#Cc1ccccc1	-9.14
C=C(C)OC(C)=O	10.7
Clc1cc(Cl)cc(Cl)c1	-3.2
O=P(O)(OCc1ccccc1)OCc1ccccc1	-4.57
Fc1ccccc1	17.5
O=C(O)/C=C/C(=O)O	6.57
Cc1cc(C2(c3cc(C)c(O)cc3C)OS(=O)(=O)c3ccccc32)c(C)cc1O	-29.5
CCC=O	4.48
CCCCCNCCCCC	-10.4
C=CCCC	21.7
CC(N)CN (stereo not given)	22.2
O=Nc1ccc(NO)cc1	13.3
CC(CCl)OC(C)CCl (stereo not given)	1.95
CCCCC(CC)CO (stereo not given)	7.33
Cc1ccc(C)c(N)c1	28.5
OC1CCCC1	1.92
Cc1cscn1	-4.75
COC(=O)c1ccccc1	10.1
O=C(O)c1ccccc1C(=O)O	-11.1
Cc1cccc(C(=O)O)c1	-6.63
